NPR1 activator = GC-A stimulated cGMP production enhancers – HEK293 GC-A cells, cGMP TR-FRET, EC30 ANP, primary screen; Atrial natriuretic peptide receptor 1 (Homo sapiens), P16066; 0% at EC30 ANP, 100% saturating ANP; activation, % at 10 µM; 370,000 compounds, 0.14% hits; AID 1671463, 2021; in the data active = activation above about 40%
Target sequence (P16066 whole entry, looked up): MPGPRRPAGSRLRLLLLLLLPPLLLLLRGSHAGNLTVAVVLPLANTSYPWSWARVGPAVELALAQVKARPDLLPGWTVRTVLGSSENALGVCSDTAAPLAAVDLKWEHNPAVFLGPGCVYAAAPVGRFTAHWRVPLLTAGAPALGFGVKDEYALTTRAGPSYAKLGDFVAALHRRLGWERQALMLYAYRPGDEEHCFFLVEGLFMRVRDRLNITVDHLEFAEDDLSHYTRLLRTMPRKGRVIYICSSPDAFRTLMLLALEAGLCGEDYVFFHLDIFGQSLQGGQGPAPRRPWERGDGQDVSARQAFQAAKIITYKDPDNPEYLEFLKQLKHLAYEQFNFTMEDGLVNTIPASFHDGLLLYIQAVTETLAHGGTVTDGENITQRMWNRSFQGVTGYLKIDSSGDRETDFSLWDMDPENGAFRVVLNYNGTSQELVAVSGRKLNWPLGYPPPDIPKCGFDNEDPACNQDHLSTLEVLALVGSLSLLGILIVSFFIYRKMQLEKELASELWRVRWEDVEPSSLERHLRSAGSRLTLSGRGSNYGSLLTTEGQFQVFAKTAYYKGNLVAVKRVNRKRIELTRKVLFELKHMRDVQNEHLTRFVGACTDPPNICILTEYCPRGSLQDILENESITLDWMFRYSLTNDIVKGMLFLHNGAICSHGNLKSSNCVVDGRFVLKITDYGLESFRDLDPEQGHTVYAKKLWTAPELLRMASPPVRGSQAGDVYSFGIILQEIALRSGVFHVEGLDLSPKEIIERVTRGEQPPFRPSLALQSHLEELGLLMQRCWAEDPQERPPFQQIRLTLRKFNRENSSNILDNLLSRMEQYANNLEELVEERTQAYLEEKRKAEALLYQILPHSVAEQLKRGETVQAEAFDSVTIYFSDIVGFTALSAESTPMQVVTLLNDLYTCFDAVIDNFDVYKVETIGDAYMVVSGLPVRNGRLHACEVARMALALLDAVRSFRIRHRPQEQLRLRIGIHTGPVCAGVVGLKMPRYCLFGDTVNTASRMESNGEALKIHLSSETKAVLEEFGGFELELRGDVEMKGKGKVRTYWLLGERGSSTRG
ADAM17 inh = ADAM17 inhibitors, primary screen, biochemical, QFRET. recombinant ADAM17, EDANS/DABCYL FRET peptide cleavage. inhibition, % at 6.95 µM. Disintegrin and metalloproteinase domain-containing protein 17 (Homo sapiens), P78536. 370,000 compounds, 0.83% hits;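 active = inhibition above the mean of compounds lying between control limits plus 3 SD, set per campaign, cut at about 8.5% in these data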;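 note: 0% = DMSO-only wells as the low control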
FAS-TE inh = FAS thioesterase domain inhibitors, primary screen, biochemical, fluorescence intensity, uHTS | Fatty acid synthase (Homo sapiens), P49327 | recombinant FAS-TE, OMFH fluorogenic substrate, fluorescence endpoint | inhibition, % at 15 µM | 360,000 compounds, 0.67% hits | AID 602261, 2012;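 active = compounds whose normalised, plate-corrected inhibition of enzyme fluorescence in the single-dose primary screen is 50% or more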;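 note: 0% = DMSO with enzyme and 100% = substrate without enzyme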
ADAM10 inh = human ADAM10 inhibitors, primary screen, biochemical, QFRET, HTS; Disintegrin and metalloproteinase domain-containing protein 10 (Homo sapiens), O14672; recombinant ADAM10, EDANS/DABCYL FRET peptide cleavage, 3 h; inhibition, % at 7 µM; 370,000 compounds, 0.62% hits;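 active = inhibition above a per-campaign cutoff equal to the mean of compounds falling between control-based bounds plus 3 SD, cut at about 20% in these data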;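 note: 0% = DMSO wells while the 100% control is not disclosed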
GC-B act = human GC-B receptor activators, primary screen, HEK293 GC-B cells, cGMP TR-FRET, EC30 CNP. Atrial natriuretic peptide receptor 2 (Homo sapiens), P20594. 0% at EC30 CNP, 100% saturating CNP. activation, % at 10 µM. 370,000 compounds, 0.11% hits. AID 1920062, 2024;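 active = activation at 10 µM reaching about 35% in either raw or pattern-adjusted values, limit read from the data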
ADAM10 confirm = human ADAM10 inhibitors, confirmation, biochemical, QFRET, triplicate; 2,100 compounds, 1% hits; shares compounds with ADAM10 inh; AID 743208, 2013; inhibition, % at 6.95 µM; ADAM10 QFRET peptide cleavage, EDANS fluorescence;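 active = inhibition above about 20% chosen separately for each screening run, limit read from the data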;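 note: 0% = DMSO wells and 100% = marimastat wells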
ADAM17 ctr = ADAM17 inhibitors, counter-screen for ADAM10 exosite inhibitor project, biochemical, QFRET, high throughput | shares compounds with ADAM10 inh | ADAM17 QFRET peptide cleavage, EDANS fluorescence | inhibition, % at 6.95 µM | 2,100 compounds, 0.5% hits;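 active = mean triplicate inhibition above the solvent-only control wells' mean plus 3 SD, cut at about 12% in these data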;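 note: 0% = DMSO wells and 100% = marimastat wells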
The depositor's hits bear a star. An excerpt weighted towards active compounds, which were near 2% of everything screened.

`O=S(=O)(Nc1cc(C(F)(F)F)ccc1N1CCOCC1)c1ccc2ccccc2c1` gave NPR1 activator -20, ADAM17 inh 8, FAS-TE inh 33, ADAM10 inh 24*, GC-B act -10, ADAM10 confirm 6 and ADAM17 ctr 3.
Screening C=CCN(C)CC#CCCCCl returned NPR1 activator 1, ADAM17 inh -3, ADAM10 inh -8 and GC-B act 2.
`O=C(Nc1ccccc1)c1ccccc1Oc1ccc(C(F)(F)F)cc1[N+](=O)[O-]` gave NPR1 activator -2, ADAM17 inh -5, FAS-TE inh 9, ADAM10 inh 21*, GC-B act -1, ADAM10 confirm 4 and ADAM17 ctr 1.
`Nc1[nH]c(C(=O)c2ccc(Br)cc2)c(-c2ccc(Br)cc2)c1C(=O)N1CCCCC1` gave NPR1 activator -13, ADAM17 inh -3, ADAM10 inh -2 and GC-B act -9.
Screening Cc1cc(Br)c2c(c1)/C(=C/C(=O)c1cccs1)C(=O)N2 returned NPR1 activator -32, ADAM17 inh 1, FAS-TE inh 5, ADAM10 inh 20*, GC-B act -15, ADAM10 confirm 1 and ADAM17 ctr 0.
For COc1ccccc1NC(=O)Cc1csc(NC(=S)Nc2ccc(C)cc2)n1 the results were NPR1 activator -8, ADAM17 inh 4, FAS-TE inh 20, ADAM10 inh 33*, GC-B act -14, ADAM10 confirm 6 and ADAM17 ctr 2.
Screening CCOc1ccc(-c2nnc(SCC(=O)NC(C)(C)C)nc2-c2ccc(OCC)c(OC)c2)cc1OC returned NPR1 activator 0, ADAM17 inh 4, FAS-TE inh 4, ADAM10 inh 23*, GC-B act 3, ADAM10 confirm 0 and ADAM17 ctr 0.
`COc1ccc(OC(F)(F)F)cc1CC1(C)C(=O)Nc2ccc(-c3ccsc3)cc21` (centres undefined) gave NPR1 activator -5, ADAM17 inh 9, FAS-TE inh 28, ADAM10 inh 26*, GC-B act 7, ADAM10 confirm 11 and ADAM17 ctr 3.
Screening Cc1cccc(C(=O)NN2C(=O)C3C(c4ccccc4)C=CC(c4ccccc4)C3C2=O)c1 (centres undefined) returned NPR1 activator -3, ADAM17 inh 8, FAS-TE inh 32, ADAM10 inh 20*, GC-B act 3, ADAM10 confirm 5 and ADAM17 ctr 2.
For C[C@@H]1CCN(C2CC2)S(=O)(=O)c2c(cccc2N2CCC[C@@H]2C)O1 the results were NPR1 activator -1, ADAM17 inh -3, ADAM10 inh -6 and GC-B act 4.
For Cc1ccccc1N(C)C(=O)C1CCCN1S(=O)(=O)c1cccc2cccnc12 (centres undefined) the results were NPR1 activator -2, ADAM17 inh 3, ADAM10 inh -6 and GC-B act -8.
Cc1cc(NC(=O)C(C)SCC(=O)Nc2nnc(CC(C)C)s2)no1 (centres undefined) was read as NPR1 activator 0, ADAM17 inh 1, FAS-TE inh -9, ADAM10 inh 82*, GC-B act 0, ADAM10 confirm 1 and ADAM17 ctr 0.
Screening CC[C@@]1(c2ccc(C)cc2)C(=O)N(C(=O)OC)N1C(=O)OC returned NPR1 activator -27, ADAM17 inh -4, ADAM10 inh -7 and GC-B act -15.
Screening CCCC1CCC2(CCC(=O)N2CCO)CC1 (centres undefined) returned NPR1 activator 4, ADAM17 inh 0, ADAM10 inh -1 and GC-B act 0.
O=C(Nc1ccc(Cl)cc1)C1CCCN1S(=O)(=O)c1cccnc1 (centres undefined) was read as NPR1 activator 2, ADAM17 inh -1, ADAM10 inh 0 and GC-B act -7.
`CCCCNC(=O)OCCCN1CCC2(CCC(c3ccccc3)CC2)C1=O` (centres undefined) gave NPR1 activator -2, ADAM17 inh 1, ADAM10 inh -5 and GC-B act 4.
`O=C(OC12CCCN(C1)/C(=C/c1cccnc1)C2)c1ccccc1` (centres undefined) gave NPR1 activator 3, ADAM17 inh 0, ADAM10 inh 1 and GC-B act 1.
`Cc1cccc2c1CCC1CN(Cc3ccccc3)S(=O)(=O)N21` (centres undefined) gave NPR1 activator -1, ADAM17 inh -2, ADAM10 inh 1 and GC-B act -2.
For Cc1nc(-c2c(C(F)(F)F)noc2-c2ccc(O)cc2O)cs1 the results were NPR1 activator 2, ADAM17 inh 1, FAS-TE inh 0, ADAM10 inh 9 and GC-B act -1.
`O=C(NC1CCCCC1)[C@H](CSCc1ccccc1)N1Cc2ccccc2C1=O` gave NPR1 activator -1, ADAM17 inh 7, FAS-TE inh 19, ADAM10 inh 22*, GC-B act -1, ADAM10 confirm 1 and ADAM17 ctr 0.
For COc1ccc(C2C(C(=O)Nc3cccnc3)=C(C)Nc3nc(-c4cccs4)nn32)cc1OC (centres undefined) the results were NPR1 activator 2, ADAM17 inh -1, FAS-TE inh -4, ADAM10 inh 77*, GC-B act 4, ADAM10 confirm 0 and ADAM17 ctr 0.
`COc1cc(CNc2nc3c(C)cc(C)cc3s2)ccc1O` gave NPR1 activator -3, ADAM17 inh 4, FAS-TE inh 9, ADAM10 inh 22*, GC-B act -11, ADAM10 confirm 0 and ADAM17 ctr 0.
`O=C(NC(=S)Nc1ccccc1N1CCCC1)c1ccc(-c2cccc([N+](=O)[O-])c2)o1` gave NPR1 activator -1, ADAM17 inh 3, FAS-TE inh 22, ADAM10 inh 20*, GC-B act 0, ADAM10 confirm 2 and ADAM17 ctr 1.
